# Hits are enriched below; roughly 2.8% of the tested compounds scored in any of these assays.
# ATXN2 expr inh: ATXN2 expression inhibition; HEK-293 ATXN2-luciferase reporter, luminescence, 24 h; Potency, µM (highest dose often 57 µM), for inactives: top-dose activity change, negative = inhibition, hits mostly inhibitors; hit rate 0.72% among 360,000; note: % is set by controls: 0 for no effect and ±100 for the full control effect; nearly all actives have a fitted effect of over 55% in size
#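 ATXN2-luciferase reporter cells (luciferase flanked by upstream and downstream ATXN2 gene portions) were treated 24 h at 37 °C with compounds at up to 57 uM. SteadyGlo luminescence gave expression; GF-AFC fluorescence gave viability.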
# TGFb inhibitor: blocks TGF-b signaling | HepG2 CAGA-GFP TGF-b/SMAD3 reporter, GFP fluorescence, 18 h; TGF-beta stimulated, 500 pg/mL final | Potency, µM (top dose mostly 46.1 µM), for inactives: at the highest dose activity, negative = inhibition, hits mostly inhibitors | hit rate 1.2% among 410,000; note: % is set by controls: 0 for no effect and ±100 for the full control effect; nearly all actives have a fitted effect of over 65% in size
#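 HEPG2 CAGA-GFP reporter cells (1000/well, DMEM with 1% FBS) received compounds, then recombinant TGF-beta at 500 pg/mL final for 18 hours at 37 degrees C. Per-cell GFP summed per well was normalised to unstimulated and stimulated DMSO controls before curve fitting.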
# HepG2 tox: HepG2 cytotoxicity, counter-screen for TGF-b inhibitors; Potency, µM (series often up to 46.1 µM), for inactives: at the top dose activity change, negative = cytotoxicity, actives largely listed as cytotoxic; HepG2 CAGA-GFP viability, ATP luminescence, 18 h; hit rate 0.76% among 410,000; AID 588856
#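 HepG2 CAGA-GFP cells (1000/well, DMEM with 1% FBS) received compound, then TGF-beta at 500 pg/mL final, and were incubated 18 hours at 37 degrees C. Viability was read by CellTiter-Glo luminescence. Media-only wells were set as complete cell-killing and DMSO as no toxicity.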
# HTT cytoprotect: Huntington cell model cytoprotection by ATP luminescence; PC12 HTT-Q103 induced, cytoprotection, ATP luminescence, 40 h; Potency, µM (titrated, usually from 56.4 µM), inactives show cytoprotection (ATP increase), usual class: activators; hit rate 0.14% among 230,000; AID 1471; note: % of control where 0% means no effect; nearly all actives have a fitted effect of over 45% in size
#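 Readout: ATPlite luminescence (ATP level). Model: stable PC12, inducible Htt exon1 Q103-GFP. Inducer: tebufenozide, 100 nM final. Compounds: dose series. No G418 in medium.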
# HttQ103 aggreg: reduces HttQ103-GFP aggregates in PC12 cells; PC12 HttQ103-GFP aggregates, Acumen cytometry, 40 h; Potency, µM (titrated, usually from 46.1 µM), inactives show at the top dose activity change, negative = inhibition, usual class: inhibitors; hit rate 1.1% among 220,000; AID 1688; note: % is set by controls: 0 for no effect and ±100 for the full control effect; nearly all actives have a fitted effect of over 60% in size
#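 PC12 cells with ecdysone-inducible HTT exon1 Q103-GFP, induced by 100 nM tebufenozide, given compounds in a concentration series. GFP aggregates (1–25 um, 6 SD above background) counted in lysates by laser-scanning cytometry, 488 nm excitation.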
# ATXN viability: viability counter-screen for ATXN expression inhibitors | S2 cells (HEK-293 line with an ATXN2-luciferase reporter) viability, CellTiter-Fluor protease fluorescence, 24 h | Potency, µM (highest dose often 56.7 µM), usual class: cytotoxic | hit rate 0.49% among 400,000 | AID 651635; note: nearly all actives have a fitted effect of over 40% in size
# Numbers without * were called inactive; i = inactive; ? = inconclusive; / = not tested or not shown; ! = a repeat was not active; [ ] = remark or other dose. Calls come from the whole dose curve; as a rule, active = well fitted curve in the direction sought with a large enough effect; inconclusive = small, poorly fitted or top-dose-only effect, or another doubt; inactive = no such curve, though single readings can be large; an effect the other way counts as inactive or inconclusive. Potency is the fitted concentration of half-maximal effect.
SMILES,ATXN2 expr inh,TGFb inhibitor,HepG2 tox,HTT cytoprotect,HttQ103 aggreg,ATXN viability
COc1ccc(CN(C)CC(O)COC(c2ccc(OC)cc2)c2ccc(OC)cc2)cc1 (stereo not drawn),-3.7%,?,22.4µM*,/,/,i
COc1ccc(NC(=O)C(=O)NCC(c2ccco2)N2CCc3ccccc3C2)cc1OC (stereo not drawn),-4.3%,2.51µM*,-23.3%,/,/,i
COc1ccc(-n2c(-c3ccccc3)nnc2-c2ccc(Cl)cc2)cc1,-2.3%,5.5%,-1.9%,4.2%,12.7%,i
Nc1cc2c(cc1Br)[nH]c(=O)c1ccccc12,0.0%,10µM*,-97.7%,/,/,?
CC(C)(C)c1ccc(C(=O)N2CCC3(CC2)CC3C(=O)NCCc2ccccn2)cc1 (stereo not drawn),/,/,/,/,/,i
Cc1ccc(OCCSCc2nc3ccccc3[nH]2)cc1,0.1%,-35.0%,-23.5%,-35.4%,-0.1%,i
COCCCNC(=O)c1ccc2c(c1)N(Cc1ccccc1)C(=O)c1ccccc1S2,/,-19.8%,-33.8%,/,/,/
Cc1cc(N2CCN(C(c3ccccc3)c3ccccc3)CC2)n2ncnc2n1,-10.5%,9.0%,-65.6%,-8.7%,13.2%,i
Cc1c(CCCN)c2ccccc2n1Cc1ccccc1,?,?,15.8µM*,4.3%[10 µM],-1.1%[9.22 µM],?
O=C(O)c1ccc(Nc2ncc3c(n2)-c2ccc(Cl)cc2C(c2c(F)cccc2F)=NC3)cc1,-3.0%,/,/,/,/,/
COc1ccc(Cn2c(SCc3ccc(C(=O)NC4CCCCC4)cc3)nc3ccncc32)cc1,?,12.6µM*,-31.8%,/,/,i
C=CCC[C@H](Cc1ccc(F)cc1)C(=O)OC[C@H](Cc1c[nH]c2ccccc12)NC(=O)[C@H](CC=C)CC(=O)N(CCO)Cc1ccccc1,?,?,-26.5%,/,/,31.6µM*
Cc1nc([N+](=O)[O-])c(Br)n1CC(=O)c1cccc([N+](=O)[O-])c1,?,-27.7%,-30.2%,-60.2%[10 µM],?,?
CC1=NN(c2ccc([N+](=O)[O-])cc2)C(=O)/C1=C\N(C)C,10.7%,-0.3%,4.47µM*,-3.0%[10 µM],-16.0%,i
COc1ccc(N=c2nc(-c3ccccc3)n(-c3ccc(C)cc3)s2)cc1,/,3.98µM*,-101.9%,/,/,/
COc1ccc([N+](=O)[O-])c(S(=O)(=O)c2ccccc2)n1,11.9µM*,3.16µM*,14.1µM*,-13.6%[10 µM],-15.6%[9.22 µM],/
O=C(Nc1ccc(Br)cn1)c1cnn2c1NC(=C1CC1)C=C2C(F)F,/,16.4%,-53.3%,/,/,/
CSC(=S)NN=C(C)c1cccc(C)n1,?,?,-62.8%,/,/,?
Cc1cccc(CN2C(=O)c3ccccc3Sc3ccc(C(=O)NCCCN4CCOCC4)cc32)c1,-29.0%,11.2µM*!,11.2µM*!,/,/,?
CC(=NNC(=S)N1CCCCC1)c1cccc(C)n1,?,0.355µM*,-52.7%,/,/,?
O=C(Nc1ccc(S(=O)(=O)N2CCOCC2)cc1)c1cccs1,1.0%,-4.0%,0.8%,8.1%,11.0%,i
Cc1nc2n(c(=O)c1CCN1CCC(C(=O)c3ccc(F)cc3)CC1)CCS2,?,/,/,/,/,i
Cc1ccc(C(=O)Nc2ccnc(-c3cccnc3)n2)cc1,4.5%,-4.5%,15.0%,0.8%[10 µM],-10.3%,i
Cc1cc(Nc2cc(NC(=O)c3c(Cl)cccc3Cl)ccn2)nc(N)n1,7.69µM*,/,/,/,/,/
O=C(CCN1CCc2ccccc2C1)c1ccc2c(c1)OCCO2,-5.1%,?,7.08µM*,10.0%,23.3%,i
SMILES,ATXN2 expr inh,TGFb inhibitor,HepG2 tox,HTT cytoprotect,HttQ103 aggreg,ATXN viability
Nc1ccc([N+](=O)[O-])c(C(F)(F)F)c1,6.2%,/,/,/,/,i
CC(=O)Nc1ccc(N2C(=O)CC(Sc3nc4ccccc4s3)C2=O)cc1 (stereo not drawn),/,8.2%,-8.7%,-27.2%,10.8%[9.22 µM],i
Cc1nc2sccn2c1CN1CCC2(CC1)CC2C(=O)Nc1ccc2c(c1)OCO2 (stereo not drawn),/,/,/,/,/,i
CC(=O)/C=C/c1ccc2ccccc2n1,2.5%,?,20µM*,-68.9%[10 µM],?,i
Cc1cc(F)cc(-c2cc(C(=O)NCc3cccc(Cl)c3)[nH]n2)c1,-5.3%,32.0%,-13.5%,/,/,i
Cc1ccc(NC(=O)/C(C#N)=C/c2cc(C)n(-c3ccc(F)cc3)c2C)cc1C,5.0%,-4.2%,-24.2%,/,/,i
COc1ccc(Nc2c3c(nc4ccc(C)cc24)CCC3)cc1,?,?,-39.2%,/,/,?
CNc1c(Br)cc(/C=C2\C=Cc3ccccc32)cc1Br,/,?,-57.3%,/,/,/
NC(=O)Nc1ccc(/C=C2\C=Cc3ccccc32)cc1,/,?,-48.9%,/,/,/
Cc1ccc(NC(=O)Nc2ccnc(-c3cccnc3)n2)cc1,/,?,1.2%,3.55µM*,?,?
COc1ccc2nc(NC(=O)CN3C(=O)NC4(CCCCC4)C3=O)sc2c1,6.2%,0.7%,4.47µM*,/,/,?
C=CCN=C1NN=C(c2cc(C)n(CC=C)c2C)CS1,26.7µM*,-18.9%,-13.7%,-7.2%[10 µM],-9.7%,i
COc1ccc(N=c2nc(-c3ccc(C)cc3)n(-c3ccccc3)s2)cc1,/,3.16µM*,-62.1%,/,/,/
CC1=C(C(=O)N(C(C)C)C(C)C)CC(CC(=O)NCCCCc2ccccc2)C(=O)N1Cc1ccccc1 (stereo not drawn),0.0%,?,-33.7%,/,/,?
Cn1c(=O)c2c(O)c([N+](=O)[O-])c(=O)n(C)c2n(C)c1=O,-2.7%,-2.4%,11.2µM*,-14.1%[10 µM],1.7%[9.22 µM],i
Nc1nc(N)c2c(ccc3nccc32)[nH]1,/,?,1.26µM*,-36.0%[10 µM],-13.2%[9.22 µM],?
CCOc1ccc(N2C(=O)c3[nH]nc(-c4ccc(OC)cc4)c3C2c2cccs2)cc1 (stereo not drawn),?,?,-28.3%,/,/,17.8µM*
Cc1ccccc1N1CCN(S(=O)(=O)c2ccc3oc(=O)ccc3c2)CC1,-2.8%,-31.5%,-0.2%,1.7%[10 µM],10µM*,i

# High-throughput results (PubChem BioAssay)
